Screens: PubChem BioAssay, NMMLSC
Only some compounds are listed: those with a hit (about 1.2% of all), similar ones and a draw of the others.
RGS7-Gao reg: human RGS7-Galphao interaction regulation; binding response (% of control), % at 10 µM; hit rate 0.35% among 220,000; AID 1439; Multiplexed bead flow cytometry, RGS7-Galphao binding; actives lie on both sides; in the data active = binding response below about 49% or above about 150%; inconclusive = no clear call, values can overlap the other calls; inactive = in between;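 also: fluorescent Galphao held in activated GDP-AlF4 state binding bead-coupled RGS7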
RGS16-Gao HTS: regulators of human RGS16-Galphao interaction. bead-based flow cytometry RGS16-Galphao binding, fluorescence; actives lie on both sides. hit rate 0.38% among 220,000. binding response (% of control), % at 10 µM. O15492+P09471;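 also: Galphao activated by GDP with aluminum fluoride before binding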
Target sequence (O15492 whole entry, looked up): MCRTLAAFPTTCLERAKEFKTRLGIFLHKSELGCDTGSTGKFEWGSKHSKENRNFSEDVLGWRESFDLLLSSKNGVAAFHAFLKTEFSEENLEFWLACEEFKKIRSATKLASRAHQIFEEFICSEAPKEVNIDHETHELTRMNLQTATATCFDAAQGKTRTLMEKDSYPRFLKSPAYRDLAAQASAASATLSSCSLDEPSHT
Target sequence (P09471 whole entry, looked up): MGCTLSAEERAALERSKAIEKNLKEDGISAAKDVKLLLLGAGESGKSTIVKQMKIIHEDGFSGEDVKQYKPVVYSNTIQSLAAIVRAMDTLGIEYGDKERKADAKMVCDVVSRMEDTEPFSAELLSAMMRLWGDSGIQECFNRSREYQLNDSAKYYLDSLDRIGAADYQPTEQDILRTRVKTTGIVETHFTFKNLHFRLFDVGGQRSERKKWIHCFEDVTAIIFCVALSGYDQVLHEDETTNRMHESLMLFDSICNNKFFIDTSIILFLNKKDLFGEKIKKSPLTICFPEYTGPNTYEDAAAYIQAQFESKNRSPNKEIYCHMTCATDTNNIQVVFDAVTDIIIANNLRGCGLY
GSH fluor: GSH bead compound fluorescence profile; AID 1776; fluorescence (KMESF) at 10 µM; GSH beads flow cytometry, compound fluorescence 488/530 nm; hits give high values; hit rate 0.25% among 190,000; in the data active = fluorescence above about 89;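 also: glutathione beads carrying GST-tagged Bcl family fusion proteins plus one bare bead set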
RGS4-Gao reg: modulates binding of RGS4 to human Galphao. Multiplexed bead flow cytometry; actives lie on both sides. P09471. hit rate 0.33% among 220,000. binding response (% of control), % at 10 µM; in the data active = binding response below about 49% or above about 150%; inactive = in between;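 also: fluorescent Galphao activated with aluminum fluoride binding bead-coupled RGS4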
Avidin bead fluor: compound fluoresces at 488/530 nm on avidin beads; compound fluorescence 488/530 nm, flow cytometry; hits give high values; fluorescence (KMESF) at 10 µM; hit rate 0.38% among 220,000; in the data active = fluorescence above about 47
RGS8-Gao reg: regulators of human RGS8-Galphao interaction; multiplexed bead flow cytometry, RGS8-Galphao binding; actives lie on both sides; response (percent of control binding), % at 10 µM; hit rate 0.34% among 220,000; in the data active = response below about 60% or above about 140%; inactive = in between;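 also: Galphao activated as the GDP aluminium fluoride complex binding bead-coupled RGS8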
RGS4-Gao HTS: regulators of human RGS4-Galphao interaction | shares compounds with RGS16-Gao HTS | multiplexed bead flow cytometry, RGS–Galpha-o binding | RGS4–Galpha-o binding response, % at 10 µM | hit rate 99% among 1,600;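 also: fluorescently labeled Galpha-o bound to GDP with aluminium fluoride binding biotinylated RGS beads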
Avidin counter: counter-screen: compounds disrupting biotin binding to avidin beads | shares compounds with RGS16-Gao HTS | streptavidin beads, fluorescein-biotin binding, flow cytometry | inhibition, % at 10 µM | 1,700 tested, under 10 active;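 active = inhibition above 50%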;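 also: median green fluorescence of gated singlet beads compared with DMSO control wells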
RGS8-Gao single: RGS8-Galphao interaction regulation, single point confirmation. bead-based flow cytometry RGS8-Galphao binding, fluorescence; actives lie on both sides. hit rate 3% among 1,700. shares compounds with RGS16-Gao HTS. AID 1836. binding response (% of control), % at 10 µM; in the data active = binding response below about 72% or above about 130%; inactive = in between;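 also: Galphao activated as GDP AlF4 complex before binding bead RGS8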
RGS7-Gao single: confirmation of regulators of human RGS7-Galphao interaction; bead-based flow cytometry RGS7-Galphao binding; actives lie on both sides; AID 1837; response (percent of control binding), % at 10 µM; hit rate 7.8% among 1,700; shares compounds with RGS16-Gao HTS; in the data active = response below about 75% or above about 130%; inactive = in between;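 also: fluorescent Galphao activated with GDP and aluminum fluoride binding bead-coupled RGS7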
RGS16-Gao single: confirmation of regulators of human RGS16-Galphao interaction. AID 1838. shares compounds with RGS16-Gao HTS. response (% of control binding), % at 10 µM. bead-based flow cytometry, RGS16-Galphao binding; actives lie on both sides. hit rate 4% among 1,700; in the data active = response below about 74% or above about 130%; inactive = in between;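 also: Galphao activated as the GDP aluminium fluoride complex binding bead-coupled RGS16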
RGS4-Gao single: RGS4-Galphao interaction regulation, single point confirmation; shares compounds with RGS16-Gao HTS; RGS4-Galphao binding, multiplexed bead flow cytometry; actives lie on both sides; binding response (% of control), % at 10 µM; hit rate 4% among 1,700; in the data active = binding response below about 74% or above about 130%; inactive = in between
RGS19-Gao single: confirmation of regulators of human RGS19-Galphao interaction; hit rate 5% among 1,700; AID 1841; response (percent of control binding), % at 10 µM; shares compounds with RGS16-Gao HTS; bead-based flow cytometry RGS19-Galphao binding; actives lie on both sides; in the data active = response below about 50% or above about 160%; inactive = in between
Numbers stand for hits; [ ] = another dose, or the depositor's remark. Unless noted, no rule for the calls is given here.

Cc1nn(Cc2ccc(F)cc2)c2sc(C(=O)Nc3ccccc3N3CCOCC3)cc12 was read as RGS7-Gao reg inactive, RGS16-Gao HTS 15.3, GSH fluor inactive, RGS4-Gao reg inactive, Avidin bead fluor inactive, RGS8-Gao reg inactive, RGS4-Gao HTS 88.9, Avidin counter inactive, RGS8-Gao single inactive, RGS7-Gao single inactive, RGS16-Gao single inactive, RGS4-Gao single inactive and RGS19-Gao single inactive.
Screening CC(C)Sc1nc2ccc(N3C(=O)C4CCCCC4C3=O)cc2s1 (stereo not given) returned RGS7-Gao reg inactive, RGS16-Gao HTS 21, GSH fluor inactive, RGS4-Gao reg inactive, Avidin bead fluor inactive, RGS8-Gao reg inactive, RGS4-Gao HTS 88, Avidin counter inactive, RGS8-Gao single inactive, RGS7-Gao single inactive, RGS16-Gao single inactive, RGS4-Gao single inactive and RGS19-Gao single inactive.
`COc1ccccc1NS(=O)(=O)c1cc(NC(=O)c2cnccn2)ccc1N1CCOCC1` gave RGS7-Gao reg inconclusive, RGS16-Gao HTS inactive, RGS4-Gao reg inactive, Avidin bead fluor inactive and RGS8-Gao reg inactive.
`CCOc1ccc(C(=O)NC(=S)Nc2ccc(NC(=O)c3ccco3)c(C)c2)cc1[N+](=O)[O-]` gave RGS7-Gao reg inactive, RGS16-Gao HTS inactive, GSH fluor inactive, RGS4-Gao reg inactive, Avidin bead fluor inactive and RGS8-Gao reg inactive.
`CCCCCC(=O)N/N=C(\C)c1ccc(NC(=O)c2ccco2)cc1` gave RGS7-Gao reg inactive, RGS16-Gao HTS inactive, GSH fluor inactive, RGS4-Gao reg inactive, Avidin bead fluor inactive and RGS8-Gao reg inactive.
`O=S(=O)(NCc1cccc(C(F)(F)F)c1)NCc1ccccc1F` gave RGS7-Gao reg inactive, RGS16-Gao HTS inactive, GSH fluor inactive, RGS4-Gao reg inactive, Avidin bead fluor inactive and RGS8-Gao reg inactive.
Screening O=C(NCCc1c[nH]c2ccccc12)c1c(Cl)nc2sccn12 returned RGS7-Gao reg 19, RGS16-Gao HTS 2.2, GSH fluor inactive, RGS4-Gao reg 30, Avidin bead fluor inactive, RGS8-Gao reg 17, Avidin counter inactive, RGS8-Gao single inactive, RGS7-Gao single inactive, RGS16-Gao single inactive, RGS4-Gao single inactive and RGS19-Gao single inactive.
CN(C)CCNS(=O)(=O)c1ccc(N2CCN(c3ccc(F)cc3)CC2)c([N+](=O)[O-])c1 was read as RGS7-Gao reg inactive, RGS16-Gao HTS inactive, GSH fluor inactive, RGS4-Gao reg inactive, Avidin bead fluor inactive and RGS8-Gao reg inactive.
Cc1nn(-c2nc(-c3ccco3)cc(C(F)(F)F)n2)c(C)c1Br was read as RGS7-Gao reg inactive, RGS16-Gao HTS inactive, GSH fluor inactive, RGS4-Gao reg inactive, Avidin bead fluor inactive and RGS8-Gao reg inactive.
CCN1/C(=C/C=C/C=C/c2sc3ccccc3[n+]2CC)Sc2ccccc21 was read as RGS7-Gao reg inactive, RGS16-Gao HTS inactive, GSH fluor inactive, RGS4-Gao reg 31.0, RGS8-Gao reg inactive, Avidin counter inactive, RGS8-Gao single 63.5, RGS7-Gao single inactive, RGS16-Gao single 58.3 and RGS4-Gao single -8.0.
